HCMV inh: inhibitors of human cytomegalovirus; activity change, negative = inhibition, % at 57.5 µM; HFF cells, HCMV-luciferase reporter, 72 h; hits give low values; 410,000 tested, 4.5% active; in the data active = activity change below about -60%; inconclusive = no clear call, values can overlap the other calls; inactive = above about -39%
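Screen run at 2 compound doses on HFFs infected with reporter HCMV, MOI 1 PFU/cell. Luciferase activity from cell lysates at 72 h post infection gave inhibition relative to buffer-only and Salinomycin wells.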
Lassa entry inh: inhibitors of Lassa virus binding or cell entry; Lassa virus pseudotype entry inhibition, cell reporter; Potency, µM (highest dose often 37.9 µM), usual class: inhibitors; 300,000 tested, 1.2% active; AID 540256; calls by dose curve; tested in HEK293 cells; note: nearly all actives have a fitted effect of over 50% in size
Vaccinia mCherry: inhibitors of vaccinia virus infection (mCherry reporter signal); Vaccinia virus mCherry reporter infection, fluorescence; 310,000 tested, 0.63% active; Potency, µM (series often up to 36.5 µM), usual class: inhibitors; calls by dose curve; tested in A549 cells; note: nearly all actives have a fitted effect of over 35% in size
FMDV antiviral: blocks foot and mouth disease virus; Potency, µM (top dose mostly 57.9 µM), most hits filed as inhibitors; FMDV antiviral cell-based qHTS; 410,000 tested, 1.2% active; AID 1159524; calls by dose curve; tested in HEK293T cells; note: read-out not given here; nearly all actives have a fitted effect of over 45% in size
Vaccinia Venus: inhibitors of vaccinia virus (Venus reporter) | Potency, µM (doses to about 36.5 µM), most hits filed as inhibitors | AID 720580 | 330,000 tested, 0.46% active | Vaccinia virus Venus reporter expression, fluorescence; calls by dose curve; tested in A549 cells; note: nearly all actives have a fitted effect of over 30% in size
MARV entry inh: inhibitors of Marburg virus binding or cell entry; Marburg virus pseudotyped entry inhibition, cell reporter; Potency, µM (top dose mostly 37.8 µM), usual class: inhibitors; 300,000 tested, 1.8% active; AID 540276; calls by dose curve; tested in HEK293 cells
Large screens that a line does not name were inactive. Most compounds without a hit are left out; they make up all but 6.5% or so of the library.

COc1ccc(OCC(=O)N2CCc3c([nH]c4ccccc34)C2c2ccccn2)cc1 (centres undefined)	HCMV inh -70 (no result: Lassa entry inh, MARV entry inh)
O=c1cc(COc2ccc(Cl)cc2Cl)nc2scc(-c3ccccc3)n12	none
CCOCCOC(=O)c1[nH]c2c(c1C)C(=O)CC(c1ccc(OC)c(OC)c1)C2 (centres undefined)	HCMV inh inconclusive, Lassa entry inh inconclusive, FMDV antiviral 22µM, MARV entry inh inconclusive
CSc1ccc(/C=N/NC(=O)CNc2cccc3ccccc23)cc1	MARV entry inh inconclusive
O=C(c1ccncc1)N1CCN(c2cc(-c3ccccc3)nc3cc(-c4cccc(Cl)c4)nn23)CC1	Vaccinia mCherry inconclusive, FMDV antiviral 28.2µM, Vaccinia Venus inconclusive (no result: Lassa entry inh, MARV entry inh)
CCCCCCCc1cc2ccccc2c(=O)o1	none (no result: HCMV inh, Lassa entry inh, Vaccinia mCherry, FMDV antiviral, Vaccinia Venus)
C/C(=N\NC(=O)Cc1ccc(Cl)cc1)c1ccc(F)cc1	none (no result: Lassa entry inh, Vaccinia mCherry, Vaccinia Venus, MARV entry inh)
Cc1ccc(C(CCNC(C)c2cccs2)c2ccco2)cc1 (centres undefined)	HCMV inh -61, Lassa entry inh inconclusive, MARV entry inh inconclusive
CCCCNC(=O)[C@@H]1CC=C[C@@H]2CCN(CCCC)C(=O)[C@@H]21	none (no result: HCMV inh, Lassa entry inh, FMDV antiviral, MARV entry inh)
CCCN1C(C(=O)c2ccccc2)=C(OC(=O)C(C)(C)C)c2ccccc2S1(=O)=O	HCMV inh -89, Lassa entry inh inconclusive, Vaccinia mCherry inconclusive, Vaccinia Venus inconclusive
CCOC(=O)c1c(SCCN2CCCCC2)n(-c2ccccc2)c(=S)n(-c2ccccc2)c1=O	FMDV antiviral 20µM
COc1ccc(NC(=O)CCOc2cc(C)ccc2C)cc1S(=O)(=O)N1CCCCC1	HCMV inh -62, Lassa entry inh inconclusive, Vaccinia mCherry inconclusive, FMDV antiviral inconclusive, Vaccinia Venus inconclusive, MARV entry inh inconclusive
COc1ccc(OC)c(-c2cc(C(=O)Nc3cc(C)n(Cc4ccc(Cl)cc4)n3)no2)c1	FMDV antiviral 22µM, MARV entry inh inconclusive (no result: Vaccinia mCherry, Vaccinia Venus)
COC(=O)C1N2C(=O)N(C)[C@H](C(=O)OC)[C@H]2SC1(C)C (some centres undefined)	none (no result: HCMV inh, Lassa entry inh, FMDV antiviral, MARV entry inh)
c1ccc2c(c1)ncn2CCn1cnc2ccccc21	none (no result: Vaccinia mCherry, Vaccinia Venus)
COC(=O)C1=C(C(=O)OC)[C@@H]2N(Cc3ccccc3)c3ccccc3[C@@]23CCC(=O)N(CC2CCCCC2)C3=N1	none (no result: HCMV inh, Lassa entry inh, Vaccinia mCherry, FMDV antiviral, Vaccinia Venus)
COc1ccc2nc(SCC(=O)N3CC(=O)Nc4ccccc43)c(C#N)cc2c1	HCMV inh -100, Lassa entry inh inconclusive, Vaccinia mCherry inconclusive, Vaccinia Venus inconclusive, MARV entry inh inconclusive
N#CC1=C(N)N2C(=C(C#N)C1c1cccc(Br)c1)Nc1ccccc12 (centres undefined)	HCMV inh -97.4, Lassa entry inh inconclusive, FMDV antiviral 7.94µM
Cc1ccc(S(=O)(=O)N2CCc3ccccc3CC2)cc1	HCMV inh -78.0, Lassa entry inh inconclusive, MARV entry inh inconclusive
Nc1ccc(C(=O)Nc2ccccc2C(=O)O)cc1	none (no result: Vaccinia mCherry, Vaccinia Venus)
Cc1ccc(-n2nc(C(=O)N3CCN(c4cc(Cl)ccc4C)CC3)c(=O)n(C)c2=O)cc1	none (no result: MARV entry inh)
O=C(/C=C/c1ccccc1)NC(=S)Nc1cccnc1	MARV entry inh 12µM (no result: FMDV antiviral)
O=C1c2cccc(OCC(=O)N3CCCc4ccccc43)c2CCN1Cc1cccnc1	HCMV inh -61, Lassa entry inh inconclusive, Vaccinia mCherry inconclusive, FMDV antiviral 28µM, MARV entry inh inconclusive
CN1CCN(/N=C/c2ccc(N(c3ccccc3)c3ccccc3)cc2)CC1	Lassa entry inh 0.63µM, FMDV antiviral inconclusive, MARV entry inh 1.3µM
Cc1ccc(C)c(NC(=O)C2(C)CC3c4ccccc4C2c2ccccc23)c1 (centres undefined)	HCMV inh -104.8, Lassa entry inh inconclusive
CCN(CC)c1ccc2c(O)cc(=O)oc2c1	none
COc1ccc(S(=O)(=O)N2CCC(C)CC2)cc1OC	none (no result: Lassa entry inh, Vaccinia mCherry, Vaccinia Venus, MARV entry inh)
O=C(N/N=C/c1ccccn1)c1cc(-c2ccncc2)nc2ccccc12	Lassa entry inh inconclusive, Vaccinia mCherry inconclusive, MARV entry inh inconclusive
Cc1ccc(Cl)cc1NC(=O)OCCN(C)C(=O)Nc1cc(Cl)ccc1C	none (no result: Lassa entry inh, Vaccinia mCherry, FMDV antiviral, Vaccinia Venus, MARV entry inh)
CC(=O)N1CC(C(=O)Nc2ccc3c(c2)OCO3)Oc2ccccc21 (centres undefined)	Lassa entry inh inconclusive
CC1(Cc2cccc(F)c2)C(=O)Nc2ccc(-c3cccnc3)cc21 (centres undefined)	HCMV inh -74.1, Vaccinia Venus inconclusive (no result: Lassa entry inh, MARV entry inh)
Cn1c(=O)c2c(nc(CN3CCC(Cc4ccccc4)CC3)n2CCN2CCOCC2)n(C)c1=O	Lassa entry inh 10µM (no result: Vaccinia mCherry, Vaccinia Venus)
O=C(NNc1nc2ccccc2s1)c1ccccc1F	HCMV inh -67, MARV entry inh inconclusive
CCN(CC(=O)Nc1c(C(=O)OC)[nH]c2ccc(Cl)cc12)c1ccc2c(c1)OCO2	Lassa entry inh 13µM, Vaccinia Venus inconclusive, MARV entry inh inconclusive (no result: Vaccinia mCherry)
COc1ccc(C)cc1NC(=O)Cn1c(=O)oc2cc(S(=O)(=O)NCc3ccccc3)ccc21	HCMV inh active (no result: MARV entry inh)
CC(C)CCCCCCNC(=S)Nc1ccc(S(=O)(=O)N2CCOCC2)cc1	HCMV inh -84.9, Lassa entry inh inconclusive, Vaccinia mCherry inconclusive, Vaccinia Venus inconclusive, MARV entry inh inconclusive
CSCCC(NS(=O)(=O)c1ccc(Cl)cc1)C(=O)O (centres undefined)	MARV entry inh inconclusive
COc1ccc2c(Sc3ccc(Cl)cc3)c(C(=O)N3CCCCC3)[nH]c2c1	HCMV inh -100.7, MARV entry inh inconclusive
CCOC(=O)c1c(SC)n(-c2ccccc2)c(=S)n(-c2ccccc2)c1=O	none
CCOC(=O)c1c(C)oc2c1cc(NS(=O)(=O)c1ccc(C(=O)O)cc1)c1ccccc12	none
Cc1ccc2c(c1)[C@H]1[C@H](CO2)[C@H](c2ccccc2)[C@]2(C)C(=O)Nc3ccc(Cl)cc3C(=O)N12	Vaccinia Venus inconclusive (no result: Lassa entry inh, MARV entry inh)
COc1ccc(NCc2nnc(SCC(=O)Nc3nc(-c4ccccc4)cs3)n2-c2ccccc2)cc1	HCMV inh -82, MARV entry inh inconclusive
CN(Cc1nc(Cc2ccccc2F)no1)Cc1cccc2ncccc12	HCMV inh -85, Lassa entry inh inconclusive, FMDV antiviral 16µM
COc1ccc(OCC(O)CN(C2CCCCC2)C2CCCCC2)cc1 (centres undefined)	Lassa entry inh 15µM, MARV entry inh inconclusive
COc1ccc(NC(=O)C2(C)CCN2Cc2cccc(OC)c2F)cc1OC (centres undefined)	FMDV antiviral inconclusive (no result: Lassa entry inh, MARV entry inh)
CC(=O)Nc1cc(C(=O)N2CCN(c3ccccc3)CC2C)cc2ncn(CCc3ccccn3)c12 (centres undefined)	none (no result: HCMV inh, Lassa entry inh, MARV entry inh)
Cc1ccc2nc(-c3ccc(NC(=O)C4CCCO4)cc3)[nH]c2c1 (centres undefined)	Lassa entry inh 8.2µM, MARV entry inh inconclusive (no result: Vaccinia mCherry, Vaccinia Venus)
COc1ccc(OC)c(C(=O)CN2C(=O)NC(C)(c3ccccc3)C2=O)c1 (centres undefined)	HCMV inh -61, MARV entry inh inconclusive
O=C(CSc1n[nH]c(=O)[nH]c1=O)c1ccccc1	HCMV inh -67, Vaccinia Venus inconclusive (no result: Vaccinia mCherry)
Cc1ccc(NC(=O)NNC(=O)CSC2CCc3ccccc32)c(C)c1 (centres undefined)	none (no result: Lassa entry inh, Vaccinia mCherry, FMDV antiviral, Vaccinia Venus, MARV entry inh)
CCN(Cc1ccccc1)S(=O)(=O)c1ccc(C(=O)N(CCCN(C)C)c2nc3cc4c(cc3s2)OCO4)cc1	HCMV inh -65, Lassa entry inh inconclusive, Vaccinia Venus inconclusive, MARV entry inh inconclusive
COc1cc(C(=O)NNC(=O)c2ccc3c(c2)OCCO3)cc(OC)c1OC	Lassa entry inh inconclusive
